Screen size: about 2,400 compounds; about 2,000 (83%) were called active.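 Rule for the calls: active = inhibition above the solvent-only control well mean plus 3 SD, limit set per screening run (cut at about 23% in these data); inactive = the rest.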 The set was probably picked from earlier hits. The list is a sample of the results.

The target in the test is Guanyl-specific ribonuclease T1 (Aspergillus oryzae (strain ATCC 42149 / RIB 40)) (UniProt P00651). As to the kind of experiment: RNase T1 inhibitors, counter-screen for TPT1 inhibitor project, biochemical, fluorescence polarization (AID 2153).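 Note: plate controls were DMSO wells with enzyme for no effect and wells without RNase T1 for full effect; inhibitors block cleavage so intact labeled substrate keeps polarization high.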 Particulars: RNase T1 cleavage, 1536-well, at 5 µM, stronger effect = higher value. For orientation: Counterscreens check selectivity or assay interference.
Chain of Guanyl-specific ribonuclease T1 (Aspergillus oryzae (strain ATCC 42149 / RIB 40)) (P00651 whole entry, looked up): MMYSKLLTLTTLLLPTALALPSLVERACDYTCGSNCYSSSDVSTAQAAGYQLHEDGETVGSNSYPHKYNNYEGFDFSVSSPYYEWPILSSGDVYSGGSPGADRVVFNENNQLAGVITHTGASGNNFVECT
`CCOC(=O)c1c(NC(=S)Nc2ccccc2)sc2c1CCN(C)C2`: the inhibition (in general, the drop in the measured response relative to a control, in per cent) was 54% (active).
As for `O=C(Cc1nc2ccccc2[nH]c1=O)c1ccc(Cl)cc1`, the inhibition is 65.7% (active).
Then `CC(=O)n1c(C=Nc2ccccc2)c(O)c2ccccc21`, with 84.6% (active); and `C=CCC1=C/C(=C\c2c(N)n3nc(CC(=O)N4CCOCC4)sc3nc2=O)C=C(OC)C1=O`, with 106% (active).
To `COc1cc(/C=C(\C#N)c2nc3c(s2)CC(C)CC3)ccc1O` (stereo not given) belongs 125% (active).
Then `Cc1ccc2cc(/C=N/Nc3ccc(C(=O)O)cc3)c(Cl)nc2c1`, with 46.9% (active); and `O=C1NC(=O)C2C1C(c1ccc([N+](=O)[O-])cc1)=NN2Cc1ccccc1` (stereo not given), with 48% (active); and `CCOc1ccc(-n2c(O)c(/C=N/c3ccnn3Cc3ccncc3)c3ccccc3c2=O)cc1`, with 92% (active).
For the compound `Cc1ccc(C)c2[nH]c(=O)c(CCNC(=O)CC(C)C)cc12`, the inhibition is 6.2% (inactive).
`CS(=O)(=O)c1ccc2c(c1)SC1=NC(=O)/C(=C/c3ccco3)C(=N)N12`: the inhibition was 60.6% (active).
To `CN(C)c1ccc(/C=C2\NC(=S)N(Cc3ccccc3)C2=O)cc1` belongs 144% (active); to `CCn1c(/C=C/c2ccc([N+](=O)[O-])o2)nc2ccccc2c1=O`, 49.4% (active); to `O=C(N/N=C/c1sc(N2CCCCC2)nc1-c1cccs1)c1cccnc1`, 51.2% (active).
Consider `Cc1ccc(Nc2nc(Cl)c(C=O)s2)cc1`, for which the inhibition was 77.2% (active).
To `O=C(Nc1ccc(S(=O)(=O)Nc2nccs2)cc1)c1cc(-c2ccncc2)nc2ccccc12` belongs 64.3% (active).
To `NNC(=O)c1oc2nc(-c3ccccc3)cc(-c3ccco3)c2c1N` belongs 43.8% (active); to `N#C/C(=C/c1ccc(N2CCCCC2)o1)C(=O)NCCc1c[nH]c2ccccc12`, 170% (active); to `O=C(/C=C/c1ccc(N2CCOCC2)cc1)c1ccccc1`, 91.3% (active).
`Nc1c(C(=O)c2cccs2)sc2nsc(SCCN3CCCCC3)c12`: the inhibition was 73.8% (active).
Then `Cc1c(CC(=O)N2CCN(C(=O)C3COc4ccccc4O3)CC2)c(=O)oc2c(O)c(O)ccc12` (stereo not given), with 8.71% (inactive).
With `Fc1ccc2nc(Nc3nc4c(s3)CCCC4)sc2c1`, the inhibition is 37.5% (active).
To `CN(C)CCCn1c(N)c(C#N)c2nc(C#N)c(C#N)nc21` belongs 58.9% (active); to `CCC(=C/c1sc2ccc3ccccc3c2[n+]1C)/C=C1\Sc2ccc3ccccc3c2N1C`, 104% (active); to `CCN1/C(=C\c2ccc3ccccc3[n+]2CC)Sc2cc(C)ccc21`, 88.3% (active).
Then `Cc1c(-c2ccccc2)cn2c1-c1ccc(C)n1CC2`, with 47.3% (active); and `Cc1cc(O)c(C(=O)/C=C/c2c(F)c(F)c(F)c(F)c2F)c(=O)o1`, with 81.2% (active).
To `Cc1ccc(-n2c(C)cc(/C=N/Nc3ccc([N+](=O)[O-])cn3)c2C)c(C)c1` belongs 76.1% (active).
In the case of `COc1ccc(N=C(C)c2sc3ccccc3c2O)cc1`, the inhibition was 82.8% (active).
As for `CCN1/C(=C/c2ccc3ccc(C)cc3[n+]2CC)Sc2ccccc21`, the inhibition was 59.6% (active).
Then `O=[N+]([O-])c1ccc(N/N=C/c2ccccc2)cc1`, with 52.2% (active).
For `CC(C)c1ccc(Nc2nnc(SCC(=O)c3nnc(-c4ccccc4)o3)s2)cc1`, the inhibition was 29.1% (active).
To `Nc1nonc1-n1nnc(C(=O)N/N=C/c2cc(Br)ccc2O)c1CSC1=NCCS1` belongs 41.6% (active); to `O=C1Nc2cc(C(=O)N3CCN(c4ccc(F)cc4)CC3)ccc2NC1CSCc1cccc(F)c1` (stereo not given), 116% (active).
Then `COc1ccc(C2=NN(C(=O)c3ccccc3C(=O)O)C(c3ccccc3O)C2)cc1` (stereo not given), with 37.9% (active); and `CCOc1cc(/C=C(\C#N)c2nc(-c3cccs3)c(NC(C)=O)s2)ccc1O`, with 95.6% (active).
As to `COc1cc2c(cc1O)[C@H](Cc1ccc(Oc3cc(C[C@@H]4NCCc5cc(OC)c(O)cc54)ccc3O)cc1)NCC2`, the inhibition was 44.2% (active).
Turning to `CC1=CC2=NC(=O)/C(=C/c3coc4ccccc4c3=O)C(=N)N2O1`, the inhibition was 45.6% (active).
`N#C/C(=C\c1ccc(N2CCOCC2)o1)C(=O)N1CCOCC1`: the inhibition was 165% (active).
To `Cc1nc2ccccc2nc(=O)c1NNc1ccc([N+](=O)[O-])cc1` belongs 47.2% (active); to `Cc1cccc2cc3c(N)c(C(=O)N4CCCc5ccccc54)sc3nc12`, 68.5% (active).

Values taken from PubChem BioAssay AID2153 (The Scripps Research Institute Molecular Screening Center, 2009).
